Measurements: PubChem BioAssay
Several values for one entry are separate records, joined by “and”; a condition that tells them apart may be missing. Equal values may be shown once. Activity calls are given as the source filed them.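 Rule for the calls, unless noted: active = inhibition at or above 50% relative to wild type and mutant plate controls; inactive = inhibition below 50%.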

Assays:
[1] = inhibitors of TNFa-induced NFkB p65 translocation, primary screen, imaging, HUVEC, MLSMR starter and 10KST1 sets (AID 438;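 active = inhibition above 20% together with a positive visual image hit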;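 note: compound added about 3h40 before a 20 min TNFalpha stimulation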;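 for inhibition: signal is the nuclear over cytoplasmic p65 intensity ratio per well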); details: HUVEC TNFa-induced p65 nuclear translocation; cell count: measured here: nuclei count (cytotoxicity indicator), at 2.08 µM unless noted; inhibition: at 2 µM, stronger effect = higher value unless noted
[2] = reduction of polyQ htt aggregates in cells – imaging, exon1htt(103Q)mCFP cells, high-content imaging, primary screen (AID 483;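 active = visual image review flags a hit and inhibition of aggregation exceeds 20%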;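 note: compound exposure lasted 3 days before fixation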;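 for nuclei count: percent of the per-plate median nuclei count of sample wells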); details: exon1htt(103Q)mCFP cell line, aggregate imaging, at 2 µM; inhibition of aggregation: stronger effect = higher value; nuclei count: measured here: cell count, toxicity
[3] = endothelial E-selectin expression blockers – imaging, HUVEC, immunofluorescence, MLSMR starter and 10KST1 sets, primary screen (AID 487;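 active = visually confirmed hit in the image check and inhibition above 20%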;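 for inhibition: signal is fraction of cell area covered by stained E-selectin grains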;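 for nuclei count: 100% = median nuclei count of all wells on the same plate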); details: HUVEC TNFalpha-induced E-selectin immunofluorescence imaging, at 2 µM; inhibition: stronger effect = higher value; nuclei count: measured here: cell number, toxicity
[4] = Primary imaging screen for DUSP6 inhibitors that restore phospho-Erk in transfected HeLa cells, chemical complementation (AID 609;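 active = compounds giving at least 50% inhibition in the cell-based MKP-3 phosphatase rescue imaging test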;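 for inhibition: phospho-Erk level distribution per well compared with pooled transfected vehicle control wells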); details: HeLa MKP-3 transfected, phospho-Erk imaging KS statistic, at 10 µM
[5] = target: Dual specificity protein phosphatase 6 (Homo sapiens) (UniProt Q16828); experiment: as above; details: HeLa MKP-3 transfected, phospho-Erk imaging KS statistic, at 10 µM, stronger effect = higher value
Sequence of Dual specificity protein phosphatase 6 (Homo sapiens) (Q16828 whole entry, looked up): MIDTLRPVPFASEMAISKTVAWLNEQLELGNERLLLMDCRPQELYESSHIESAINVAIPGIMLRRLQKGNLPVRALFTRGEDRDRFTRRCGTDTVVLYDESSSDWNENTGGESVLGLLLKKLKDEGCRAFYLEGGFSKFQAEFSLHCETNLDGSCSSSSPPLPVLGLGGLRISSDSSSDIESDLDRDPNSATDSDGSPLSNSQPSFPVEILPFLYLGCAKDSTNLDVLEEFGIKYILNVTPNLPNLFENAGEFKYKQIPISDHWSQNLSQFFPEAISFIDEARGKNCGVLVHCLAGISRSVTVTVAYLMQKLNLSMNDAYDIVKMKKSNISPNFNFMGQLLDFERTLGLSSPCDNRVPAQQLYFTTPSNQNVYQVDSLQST

[6] = target: Voltage-gated potassium channel subunit beta-2 (Rattus norvegicus) (UniProt P62483); experiment: inhibitors of rat Kvbeta2 reductase activity – biochemical, NADPH fluorescence, primary screen (AID 622;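 active = fluorescence slope higher than the sample average by over 3 SD, cut at about -0.22 in these data, passing the limit was not always enough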;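 note: slope of raw intensity against log time taken from 70 to 1610 s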); details: recombinant KvBeta, 4-cyanobenzaldehyde reduction, at 10 µM, stronger effect = higher value
Sequence of Voltage-gated potassium channel subunit beta-2 (Rattus norvegicus) (P62483 whole entry, looked up): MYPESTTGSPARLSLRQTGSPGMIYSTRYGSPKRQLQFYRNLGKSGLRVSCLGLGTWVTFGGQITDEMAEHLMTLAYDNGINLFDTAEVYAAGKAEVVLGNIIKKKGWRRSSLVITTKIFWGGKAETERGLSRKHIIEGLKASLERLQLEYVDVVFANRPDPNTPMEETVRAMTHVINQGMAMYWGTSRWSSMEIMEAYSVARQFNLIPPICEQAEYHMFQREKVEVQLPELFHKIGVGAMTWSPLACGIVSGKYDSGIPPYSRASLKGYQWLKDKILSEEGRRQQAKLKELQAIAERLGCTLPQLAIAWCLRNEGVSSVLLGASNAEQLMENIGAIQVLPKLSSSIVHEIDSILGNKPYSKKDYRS

[7] = target: Voltage-gated potassium channel subunit beta-2 (Rattus norvegicus) (UniProt P62483); experiment: enhancers of rat Kvbeta2 NADPH turnover – biochemical, NADPH fluorescence, primary screen (AID 623;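 active = NADPH fluorescence slope more negative than the mean of all samples by about 3 SD, 99.7% confidence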;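 note: fluorescence intensity change per second fitted from 20 to 320 s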); details: Recombinant KvBeta, NADPH fluorescence decrease slope, 10 min; at 10 µM; stronger effect = lower value
[8] = target: Alpha-2C adrenergic receptor (Homo sapiens) (UniProt P18825); experiment: compounds altering alpha2C-coupled GIRK flux – cell-based, HEK293 alpha2C/GIRK1/2, thallium flux, primary screen (AID 624;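 active = fluorescence slope after compound addition differing from the mean of all screened samples at 99.7% confidence, in either direction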;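 note: slope of fluorescence ratio to pre-addition baseline per second over 15 to 24 s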); details: thallium flux BTC fluorescence, at 10 µM, actives lie on both sides
Sequence of Alpha-2C adrenergic receptor (Homo sapiens) (P18825 whole entry, looked up): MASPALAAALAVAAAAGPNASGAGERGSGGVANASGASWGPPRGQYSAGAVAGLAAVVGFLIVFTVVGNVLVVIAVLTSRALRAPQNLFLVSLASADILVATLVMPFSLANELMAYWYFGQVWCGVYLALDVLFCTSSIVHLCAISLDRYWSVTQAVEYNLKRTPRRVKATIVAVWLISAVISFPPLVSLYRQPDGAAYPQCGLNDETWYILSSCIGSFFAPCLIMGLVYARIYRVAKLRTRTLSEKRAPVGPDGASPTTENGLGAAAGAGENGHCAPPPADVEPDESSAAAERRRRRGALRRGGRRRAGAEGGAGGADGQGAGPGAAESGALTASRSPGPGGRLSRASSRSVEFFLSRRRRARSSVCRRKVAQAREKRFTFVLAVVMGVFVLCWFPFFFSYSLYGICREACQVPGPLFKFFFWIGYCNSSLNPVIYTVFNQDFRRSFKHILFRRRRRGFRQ

[9] = inhibitors of larval lipid processing in zebrafish, primary screen, whole organism, PED6 fluorescence, gall bladder and intestine (AID 686;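 active = a full or partial loss of lipid-probe fluorescence in the fish gall bladder, intestine or both, judged by eye; inactive = no fluorescence loss, or compound toxic to the fish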;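 note: larvae 5 to 7 days old with five fish per well; signal comes from phospholipase A2 cleavage of quenched PED6 carried via bile; overnight exposure to compound and PED6 before scoring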); details: Zebrafish larvae PED6 lipid processing, fluorescence scoring
[10] = loss of swimming-algae plug formation – whole organism, Chlamydomonas reinhardtii, WT vs cilia-less mutant, absorbance, 96-well, primary screen (AID 463189); details: Chlamydomonas reinhardtii gravitaxis, OD600 absorbance, 2 days; at 10 µM; stronger effect = higher value;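 note: 0% = wild type cc124 cells in DMSO and 100% = ciliumless bld1 mutant cells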
[11] = blockers of RIG-like receptor reporter activation – cell-based, Sendai virus stimulus, luciferase, 10K MLSCN set, TLR/RLR signaling modifier project, primary screen (AID 602276;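 active = inhibition at or above 50% at 10 µM; inactive = inhibition below 50%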;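 note: firefly luciferase from ISG56 promoter only with Renilla not read in this screen; 0% = Sendai virus plus DMSO and 100% = medium plus DMSO without virus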); details: HEK293 RL24 IRF3 luciferase reporter, at 10 µM, stronger effect = higher value
[12] = TLR3 IRF3 reporter activation blockers – cell-based, poly I:C stimulus, luciferase, 10K MLSCN set, primary screen (AID 602277;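 active = inhibition of the reporter signal at or above 50%; inactive = inhibition below 50%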); details: HEK293-TLR3 RL24 IRF3 luciferase reporter, at 10 µM, stronger effect = higher value
[13] = target: Muscarinic acetylcholine receptor M4 (Homo sapiens) (UniProt P08173); experiment: M4-linked GIRK flux change, two-sided – cell-based, HEK293 M4/GIRK, thallium flux, BTC-AM, M4 allosteric agonist project, primary screen (AID 625;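 active = fluorescence slope after compound addition differing from the mean of all tested samples at 99.7% confidence, mostly higher but some lower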;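 note: thallium influx through GIRK channels coupled to M4 in HEK293 cells with BTC-AM dye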); details: at 10 µM, actives lie on both sides
Sequence of Muscarinic acetylcholine receptor M4 (Homo sapiens) (P08173 whole entry, looked up): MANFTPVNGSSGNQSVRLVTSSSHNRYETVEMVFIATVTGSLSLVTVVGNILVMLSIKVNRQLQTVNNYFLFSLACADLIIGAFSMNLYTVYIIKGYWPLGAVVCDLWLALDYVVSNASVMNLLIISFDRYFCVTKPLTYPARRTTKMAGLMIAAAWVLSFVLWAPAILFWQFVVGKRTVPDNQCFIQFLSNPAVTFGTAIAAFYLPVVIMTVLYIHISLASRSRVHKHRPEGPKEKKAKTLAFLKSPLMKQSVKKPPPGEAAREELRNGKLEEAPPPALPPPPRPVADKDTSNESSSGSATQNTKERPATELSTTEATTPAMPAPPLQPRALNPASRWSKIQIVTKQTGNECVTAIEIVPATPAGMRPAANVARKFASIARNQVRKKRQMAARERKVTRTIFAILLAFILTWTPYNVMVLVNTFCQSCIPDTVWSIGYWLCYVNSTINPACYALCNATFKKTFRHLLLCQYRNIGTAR

[14] = measured here: cell density z-score
[15] = measured here: nuclear c-Myc green intensity z-score
[16] = measured here: nuclear pErk red intensity z-score, stronger effect = higher value

CN1CCN(C(=O)OC2c3nccnc3C(=O)N2c2ccc(Cl)cn2)CC1 (stereo unspecified)
cell count [1]: 563 | inhibition [1]: -7.6% (inactive) | inhibition of aggregation [2]: -7% (inactive) | nuclei count [2]: 109% | inhibition [3]: -132% (inactive) | nuclei count [3]: 114% | z-score [4, 14]: -0.576 | z-score [4, 15]: -1.54 | z-score [4, 16]: 0.116 | inhibition [5]: 3.45% (inactive) | fluorescence slope [6]: -0.501 (inactive) | NADPH fluorescence slope [7]: -7.3e-05 (inactive) | slope [8]: 0.00689 (inactive) | outcome [9]: inactive | inhibition [10]: 4.29% (inactive) and -9.06% (inactive) | inhibition [11]: 15.5% (inactive) | inhibition [12]: 43.6% (inactive)

CCCCCCn1c(O)c(C=NC2CCN(Cc3ccccc3)CC2)c(=O)[nH]c1=O
cell count [1]: 592 | inhibition [1]: -3.3% (inactive) | inhibition of aggregation [2]: -17.9% (inactive) | nuclei count [2]: 112% | inhibition [3]: -34.2% (inactive) | nuclei count [3]: 131% | z-score [4, 14]: 2 | z-score [4, 15]: -0.0485 | z-score [4, 16]: 0.697 | inhibition [5]: 19.3% (inactive) | fluorescence slope [6]: -0.332 (inactive) | NADPH fluorescence slope [7]: -2.2e-05 (inactive) | slope [8]: 0.0054 (inactive) | outcome [9]: inactive | inhibition [10]: 25.8% (inactive) | inhibition [11]: 11.7% (inactive) | inhibition [12]: -13.6% (inactive)

NCC1(CC(=O)O)CCCCC1
cell count [1]: 645 | inhibition [1]: -5.2% (inactive) | inhibition of aggregation [2]: -6.5% (inactive) | nuclei count [2]: 100% | inhibition [3]: -78.6% (inactive) | nuclei count [3]: 116% | z-score [4, 14]: -0.493 | z-score [4, 15]: 0.124 | z-score [4, 16]: -0.808 | inhibition [5]: 1.38% (inactive) | fluorescence slope [6]: -0.493 (inactive) | NADPH fluorescence slope [7]: -3.2e-05 (inactive) | slope [8]: 0.00518 (inactive) | outcome [9]: inactive | inhibition [10]: 4.56% (inactive) and -5.83% (inactive) | inhibition [11]: -3.61% (inactive) | inhibition [12]: 3.7% (inactive)

CNCC(O)c1ccc(O)cc1 (stereo unspecified)
cell count [1]: 624 | inhibition [1]: 3.3% (inactive) | inhibition of aggregation [2]: 4.2% (inactive) | nuclei count [2]: 102% | inhibition [3]: -43.9% (inactive) | nuclei count [3]: 118% | z-score [4, 14]: -0.968 | z-score [4, 15]: -0.213 | z-score [4, 16]: 1.33 | inhibition [5]: -0.828% (inactive) | fluorescence slope [6]: -0.493 (inactive) | NADPH fluorescence slope [7]: 1.3e-05 (inactive) | slope [8]: 0.00558 (inactive) | outcome [9]: inactive | inhibition [10]: -0.226% (inactive) and -8.32% (inactive) | inhibition [11]: 14.9% (inactive) | inhibition [12]: 28.2% (inactive)

CN1C(=O)CN=C(c2ccc(Cl)cc2)c2cc(Cl)ccc21
cell count [1]: 702 | inhibition [1]: -2.8% (inactive) | inhibition of aggregation [2]: -25.6% (inactive) | nuclei count [2]: 108% | inhibition [3]: -88.1% (inactive) | nuclei count [3]: 128% | z-score [4, 14]: 0.107 | z-score [4, 15]: -0.617 | z-score [4, 16]: 0.523 | inhibition [5]: -6.41% (inactive) | fluorescence slope [6]: -0.442 (inactive) | NADPH fluorescence slope [7]: -4.1e-05 (inactive) | slope [8]: 0.00345 (inactive) | outcome [9]: inactive; toxic | inhibition [10]: -0.225% (inactive) | inhibition [11]: 0.552% (inactive) | inhibition [12]: 32% (inactive)

NCCc1ccc(O)cc1
cell count [1]: 431 | inhibition [1]: 6% (inactive) | inhibition of aggregation [2]: 11.4% (inactive) | nuclei count [2]: 95.7% | inhibition [3]: 22.3% (inactive) | nuclei count [3]: 92.7% | fluorescence slope [6]: -0.573 (inactive) | NADPH fluorescence slope [7]: -7e-05 (inactive) | fluorescence slope [13]: 0.00467 (inactive) | inhibition [10]: 7.08% (inactive) | inhibition [11]: 12.8% (inactive) | inhibition [12]: 19% (inactive)

O=C(CCCN1CCC2(CC1)C(=O)NCN2c1ccccc1)c1ccc(F)cc1
cell count [1]: 564 | inhibition [1]: 2.1% (inactive) | inhibition of aggregation [2]: -20.4% (inactive) | nuclei count [2]: 100% | inhibition [3]: 3.3% (inactive) | nuclei count [3]: 103% | z-score [4, 14]: -2.08 | z-score [4, 15]: 0.206 | z-score [4, 16]: 3.52 | inhibition [5]: 3.59% (inactive) | fluorescence slope [6]: -0.51 (inactive) | NADPH fluorescence slope [7]: -3.9e-05 (inactive) | slope [8]: 0.00481 (inactive) | outcome [9]: inactive | inhibition [10]: 4.76% (inactive) and 18.8% (inactive) | inhibition [11]: 29.9% (inactive) | inhibition [12]: 29.3% (inactive)

C[C@H]1CCC/C=C/C2C[C@H](O)CC2[C@H](O)/C=C/C(=O)O1 (stereo partly specified)
cell count [1]: 647 | inhibition [1]: 83.2% (active) | inhibition of aggregation [2]: -436% (inactive) | nuclei count [2]: 0.6% | inhibition [3]: 94.9% (active) | nuclei count [3]: 120% | z-score [4, 14]: -0.283 | z-score [4, 15]: 0.495 | z-score [4, 16]: -0.185 | inhibition [5]: 23.4% (inactive) | fluorescence slope [6]: -0.473 (inactive) | NADPH fluorescence slope [7]: -3.1e-05 (inactive) | slope [8]: 0.00536 (inactive) | outcome [9]: inactive; toxic | inhibition [10]: 155% (active) | inhibition [11]: -44.8% (inactive) | inhibition [12]: 83% (active)

CC(C)C(=O)N1CCN(CCN=Cc2c(O)n(C)c(=O)n(C)c2=O)CC1
cell count [1]: 517 | inhibition [1]: -3.1% (inactive) | inhibition of aggregation [2]: -28.7% (inactive) | nuclei count [2]: 138% | inhibition [3]: -78.2% (inactive) | nuclei count [3]: 112% | z-score [4, 14]: 0.289 | z-score [4, 15]: -1.08 | z-score [4, 16]: 0.644 | inhibition [5]: 1.9e-07% (inactive) | fluorescence slope [6]: -0.5 (inactive) | NADPH fluorescence slope [7]: -3.4e-05 (inactive) | slope [8]: 0.00563 (inactive) | outcome [9]: inactive | inhibition [10]: 33.6% (inactive) | inhibition [11]: -6.82% (inactive) | inhibition [12]: -2.86% (inactive)

CCCCC1(CN2CCCC2=O)C(=O)NC(=O)NC1=O
cell count [1]: 325 | inhibition [1]: -24.8% (inactive) | inhibition [3]: -135% (inactive) | nuclei count [3]: 118% | z-score [4, 14]: 0.342 | z-score [4, 15]: -1.01 | z-score [4, 16]: -1.02 | inhibition [5]: 3.5% (inactive) | fluorescence slope [6]: -0.467 (inactive) | NADPH fluorescence slope [7]: 1.5e-05 (inactive) | slope [8]: 0.00649 (inactive) | outcome [9]: inactive | inhibition [10]: 32.8% (inactive)
